Reference: PubChem BioAssay (Tox21)
Results filed as inconclusive are left out. Values without a mark were called inactive. The source made the active and inactive calls. Calls come from the whole dose curve.

Assay: qHTS assay to identify small molecule agonists of the endoplasmic reticulum stress response signaling pathway - cell viability counter screen (AID 1159517); note: nearly all actives have a fitted effect of over 50% in size
Conditions: ESRE-bla HeLa viability, CellTiter-Glo luminescence, 5 h; series mostly up to 61 µM
Excerpt: U.S. Tox21 Program National Center for Advancing Translational Sciences [NCATS] NIH Chemical Genomics Center [NCGC] U.S. Environmental Protection Agency [EPA] National Institutes of Environmental Health Sciences [NIEHS] National Toxicology Program [NTP] U.S. Food and Drug Administration [FDA] Tox21 Assay Overview: Endoplasmic Reticulum (ER) plays an important role in cellular signaling, protein folding/maturation, stress response, lipid biosynthesis, calcium storage and release etc. Under stress conditions, proteins in ER misfold or unfold, and leading to the expression of ER stress responsive genes. ER stress has been associated with a variety of pathophysiological conditions such as cancer, inflammation, neurodegenerative diseases, diabetes, ischemic heart disease etc. To identify the compounds that induce ER stress response, an ER stress reporter cell line, CellSensor ESRE-bla HeLa (Life Technologies, Carlsbad, CA) containing a beta-lactamase reporter gene under control of the Endoplasmic reticulum Stress Response Element (ESRE) was used to screen Tox21 10K compound library. The cytotoxicity of the Tox21 compound library against the ESRE-bla HeLa cell line was tested in parallel by measuring cell viability using the CellTiter-Glo assay in the same wells.
Tox21 Assay Protocol Summary: ESRE-bla HeLa cells were dispensed at 1,500 cells/6 uL of assay medium per well into black wall/clear-bottom 1536-well plates using a Multidrop Combi (ThermoFisher Scientific, Waltham, MA) dispenser. After the assay plates were incubated at 37 C and 5% CO2 for an overnight, 23 nL of compounds dissolved in DMSO, positive controls or DMSO only was transferred to the assay plate by a Pintool station (Kalypsys, San Diego, CA). The assay plates were incubated at 37 C and 5% CO2 for 5 hr. One uL of LiveBLAzer B/G FRET substrate (Life Technologies) was added using a FRD (Flying Reagent Dispenser, Aurora Discovery, San Diego, CA) and the plates were incubated at room temperature for 2 hr. Fluorescence intensity (405 nm excitation, 460 nm and 530 nm emissions) was measured using an Envision plate reader (PerkinElmer, Shelton, CT). For cytotoxicity, 4 ul/well of CellTiter-Glo reagent was added into the assay plates using an FRD. After 30 min incubation at room temperature, the luminescence intensity was measured using a ViewLux plate reader (PerkinElmer).
% is set by controls: 0 for no effect and ±100 for the full control effect.

| SMILES | outcome | activity change, negative = cytotoxicity |
| --- | --- | --- |
| CCCCCCCCCCCCCCCCCCN(C)C | inactive | – |
| O=c1[nH]c(=O)c2[nH]c(=O)[nH]c2[nH]1 | – | -24.3% [at 6.95 µM] |
| CCN1CN(CC)CN(CC)C1 | inactive | – |
| NS(=O)(=O)c1cc2c(cc1Cl)NC(CC1CCCC1)NS2(=O)=O (stereo not given) | inactive | – |
| O=S(=O)(O)CCO | inactive | – |
| CCC(C)(CCC(C)C)C(=O)[O-].CCC(C)(CCC(C)C)C(=O)[O-].[Zn+2] (stereo not given) | inactive | – |
| Cc1ccccc1C(=O)N1CC/C(=N\OS(=O)(=O)O)c2ccc(Cl)cc21 | inactive | – |
| COC(/C=C(\C)CCC=C(C)C)OC | inactive | – |
| CCCCOC(=O)C(=O)OCCCC | inactive | – |
| CCCCCCCCCCCCCCCC(=O)NCCO | inactive | – |
| CCC1Nc2cc(Cl)c(S(N)(=O)=O)cc2S(=O)(=O)N1 (stereo not given) | inactive | – |
| COc1ccc(N=Nc2cc(C)c(N=Nc3ccc(S(=O)(=O)O)cc3)cc2OC)cc1 | inactive | – |
| COC(=O)CCC(=O)O | inactive | – |
| O=C(O)c1ccccc1C(=O)Nc1ccc(S(=O)(=O)Nc2nccs2)cc1 | inactive | – |
| O=S(=O)(O)c1cc(O)ccc1O | inactive | – |
| CCC(=O)OCCC(C)CCC=C(C)C (stereo not given) | inactive | – |
| Nc1ccc(S(=O)(=O)Nc2ccccn2)cc1 | inactive | – |
| COc1ccc(NS(=O)(=O)c2ccc(N)cc2)nn1 | inactive | – |
| CCNC(=O)NCCCOc1cccc(CN2CCCCC2)c1 | inactive | – |
| NC(=O)C1(N2CCCCC2)CCN(CCCC(=O)c2ccc(F)cc2)CC1 | inactive | – |

| SMILES | outcome | activity change, negative = cytotoxicity |
| --- | --- | --- |
| CCC(=O)c1ccc(O)cc1 | inactive | – |
| CCCCC(CC)COC(=O)c1ccccc1 (stereo not given) | inactive | – |
| Cc1oc(=O)oc1CN1CCN(c2cc3c(cc2F)c(=O)c(C(=O)O)c2n3C(C)S2)CC1 (stereo not given) | inactive | – |
| O=S1(=O)CCCC1 | inactive | – |
| CCCCOC(=O)[C@@H](C)Oc1ccc(Oc2ccc(C(F)(F)F)cn2)cc1 | inactive | – |
| COc1cc([N+](=O)[O-])ccc1N | inactive | – |
| Nc1ccc(S(=O)(=O)NC(=O)c2ccccc2)cc1 | inactive | – |
| FC(F)(F)/C(=N\OCC1OCCO1)c1ccc(Cl)cc1 | inactive | – |
| Cc1cccc(C(=O)O)c1[N+](=O)[O-] | inactive | – |
| Cc1nc([N+](=O)[O-])cn1-c1ccc([N+](=O)[O-])cc1 | inactive | – |
| Nc1ccc(C(=O)OCC(O)CO)cc1 (stereo not given) | inactive | – |
| CCOC(=O)CCc1ccccc1 | inactive | – |
| CC(C)CCO | inactive | – |
| CC(C)CCC(=O)CCC(C)C | inactive | – |
| Nc1cc(C(=O)O)ccc1Cl | inactive | – |
| CC(C)CCCCCCOC(=O)C1CCCCC1C(=O)OCCCCCCC(C)C (stereo not given) | inactive | – |
| CC1CCC(C(C)(C)S)C(=O)C1 (stereo not given) | inactive | – |
| O=CN1CCOCC1 | inactive | – |
| CCCCCCCCCOCC1CO1 (stereo not given) | inactive | – |
| O=C(O)c1ccccc1C(=O)OCc1ccccc1 | inactive | – |
